# Source: PubChem
# Shown are actives, neighbours in structure and some others; about 1.3% of the full set was active somewhere.
# TSG101-PTAP inh = blocks PTAP/TSG101 interaction to inhibit HIV-1 budding; Q99816; Fluorescence polarization, FITC-PTAP peptide / Tsg101 binding; Potency, µM (highest dose often 115 µM), inactives show at the highest dose activity change, negative = inhibition, actives largely listed as inhibitors; 340,000 tested, under 10 active; AID 493005; active = well fitted inhibition curve with a large enough effect in the main read-out, with a control signal flat, not every such curve was filed as active; inconclusive = small, poorly fitted or top-dose-only effect, or effect the other way, or a change in a side signal; inactive = no such curve, though single readings can be large or run the other way; also: potency is read from the fitted curve at half-maximal effect; % of control where 0% means no effect
#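 Steps: Tsg101 binding domain dispensed (10 uM final), compounds pinned in DMSO, FITC-labeled PTAP-motif peptide added (50 nM final); after 20 min binding at room temperature, polarization measured.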
# PKM2 activator = increases activity of human pyruvate kinase M2; P14618; purified PKM2, Kinase-Glo ATP luminescence, activation; response scale: 0% is enzyme alone, no compound; Potency, µM (titrated, usually from 57.5 µM), for the others: at the top dose activation, most hits filed as activators; actives 0.34% (n = 260,000); active = well fitted activation curve with a large enough effect; inconclusive = small, poorly fitted or top-dose-only effect; inactive = no such curve, though single readings can be large or run the other way; also: potency is read from the fitted curve at half-maximal effect; % is scaled to controls: 0 for no effect and ±100 for the full control effect; nearly all actives have a fitted effect of over 55% in size
#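 ATP formation by purified human PK-M2, quantified via coupled luciferase luminescence after 1 h at room temperature with 0.1 mM ADP and 0.5 mM PEP final.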
# BRCA1 expr up = BRCA1 expression activation; actives 1.1% (n = 380,000); Potency, µM (titrated, usually from 46.1 µM), for inactives: at the highest dose activation, most hits filed as activators; AID 624202; MCF7-BRCA1-FFLuc reporter, luminescence, 48 h; response scale: scaled: vehicle 0%, 10 µM genistein 100%; active = well fitted activation curve with a large enough effect; inconclusive = small, poorly fitted or top-dose-only effect; inactive = no such curve, though single readings can be large or run the other way; also: potency is read from the fitted curve at half-maximal effect; nearly all actives have a fitted effect of over 80% in size
#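 48 h compound treatment of MCF7-BRCA1-FFLuc cells (phenol-red free MEM, 37 °C), then 15 min with luciferase substrate and luminescence imaging.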
# TRPML1 blocker = human mucolipin-1 channel inhibition; activity change, negative = inhibition, % (no concentration beside the values); actives 0.02% (n = 390,000); AID 624415; TRPML1-inducible cells, Ca2+ dye fluorescence, FDSS; active compounds read low; inhibition of EC80 agonist-evoked calcium signal; in the data active = activity change below about -50%; inconclusive = between about -30% and that limit;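 also: stimulus is agonist 54-4 at its EC80 concentration; % is scaled to controls: 0 for no effect and ±100 for the full control effect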
# Target sequence (Q9GZU1 whole entry, looked up): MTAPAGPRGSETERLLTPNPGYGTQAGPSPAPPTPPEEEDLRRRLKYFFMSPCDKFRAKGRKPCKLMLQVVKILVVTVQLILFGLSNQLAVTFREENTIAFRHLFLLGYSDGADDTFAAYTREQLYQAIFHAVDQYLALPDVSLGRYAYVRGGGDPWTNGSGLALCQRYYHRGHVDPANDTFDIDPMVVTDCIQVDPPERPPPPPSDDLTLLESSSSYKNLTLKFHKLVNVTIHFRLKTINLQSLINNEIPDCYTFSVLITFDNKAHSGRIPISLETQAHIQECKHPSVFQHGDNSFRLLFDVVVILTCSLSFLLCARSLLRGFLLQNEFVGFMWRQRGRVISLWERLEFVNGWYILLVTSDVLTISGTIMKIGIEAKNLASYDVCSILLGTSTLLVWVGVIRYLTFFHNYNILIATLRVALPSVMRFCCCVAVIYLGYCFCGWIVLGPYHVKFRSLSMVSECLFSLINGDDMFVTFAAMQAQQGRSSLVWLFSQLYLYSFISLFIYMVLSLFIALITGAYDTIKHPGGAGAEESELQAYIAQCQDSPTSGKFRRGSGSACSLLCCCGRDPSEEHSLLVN
#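 Calcium fluorescence in TRPML1-DL cells induced overnight with Tet: a 110 s read after compound pin addition, then a 110 s antagonist read after challenge with 54-4 at 4 uM final (EC80).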
# TRPML1 ag = agonists of human TRPML1 channel; Q9GZU1; TRPML1-expressing cells, Ca2+ dye fluorescence, FDSS; activation, % (no concentration beside the values); actives 0.12% (n = 410,000); AID 624414; also: 0% is about no effect
#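 Calcium fluorescence on an FDSS kinetic reader gave the read-out. Tet-induced TRPML1-DL cells were plated overnight, dye-loaded (Ca8 with quencher, 45-90 min, room temperature, dark), then read 110 s after compound addition, and again 110 s after 4uM final 54-4 (EC80).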
# IL-2 act = IL-2 activation; IL-2 activation reporter assay, cell-based qHTS; stimulated with anti-CD3/CD4/CD28 beads; in transgenic mouse T cells; activation, % (series mostly up to about 46 µM); actives 0.065% (n = 360,000); AID 652025; also: 0% is about no effect
#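 Quantitative HTS in unstimulated transgenic mouse T cells, with memory T cells as non-tolerant control and PMA/ionomycin as tolerance-bypass control. Compound pretreatment lasted 60 minutes before 18 h bead stimulation; EGFP/DsRed fluorescence read.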
# The depositor's hits bear a star; ? = inconclusive; . = no result shown; [ ] = dose if it differs, or a comment. Rule as the data show it, unless noted: active = activation above about 50%; inconclusive = mostly about 30% to 49%; inactive = weaker than that.
SMILES,TSG101-PTAP inh,PKM2 activator,BRCA1 expr up,TRPML1 blocker,TRPML1 ag,IL-2 act
N#Cc1ccccc1Cn1cc(/C=N/Nc2ccc([N+](=O)[O-])cn2)c2ccccc21,6%,12%,4%,4,5,74*
COC1=CC(=Cc2c(N)n3nc(CC(=O)N4CCCCC4)sc3nc2=O)C=C(OC)C1=O,39%,.,0%,10,3,85*
CCCN1CCC(=O)N(CCOc2ccccc2)CC1,.,0%,30%,16,0,0
CN(Cc1ccc(F)cc1)C(=O)CCc1nnc(-c2ccccc2)o1,-4%,-1%,14µM*,24,-1,-1
O=C1N(c2ccc3c(c2)OCCO3)C(c2ccccc2)C1(F)F (stereo not given),-1%,-3%,19%,9,3,-2
CC(=O)Cn1cnc2c(cnn2-c2ccc(C)c(C)c2)c1=O,-3%,.,5µM*,-12,-1,0
Cc1cc2c(cc1S(=O)(=O)Nc1cccc(C)c1C)n(C)c(=O)c(=O)n2C,-7%,0.5µM*,-12%,40,1,-4
Cc1nnc(SCc2cccc3ccccc23)s1,-2%,0%,1.3µM*,-6,0,-1
Cc1nc(-c2ccc(C(=O)Nc3ccccc3F)cc2)cs1,-2%,-44%,10µM*,1,2,0
CC(C)(C)n1ncc2c(=O)n(Cc3cccc(Oc4ccccc4)c3)cnc21,.,.,.,3,1,.
CCOC(=O)c1ccc2nc3c(cc2c1)CCS3,0%,-4%,10µM*,-12,0,-5
CCc1cccc(NC(c2ccccc2)c2nnc(-c3ccccc3F)o2)c1 (stereo not given),.,.,.,26,4,.
O=C(Nc1ccc2nc3n(c(=O)c2c1)CCCC3)c1cccc(F)c1,-3%,.,10µM*,18,-1,-1
C=C(C)CNC(=S)Nc1nc2c(cc1C(=O)OCC)CCCC2,-1%,-1%,7.1µM*,-3,0,0
CSc1ccc(/C=C/C(=O)N2CCCN(C)CC2)cc1,2%,-6%,8.9µM*,12,1,0
CC(C)(C)NC(=O)c1oc2ccccc2c1NC(=O)c1ccc(F)cc1,.,.,.,-7,-1,.
Cc1[nH]c(C)c2c(=O)n(Cc3ccccc3Cl)ncc12,-4%,.,3%,28,0,0
O=[N+]([O-])c1ccc(C2=NN(c3ccccc3)C(c3ccco3)C2)cc1 (stereo not given),17%,2%,-20%,4,55*,11
Cc1ccccc1/C=C1\CCCc2ccccc2C1=O,-4%,-6%,7.1µM*,5,3,-2
OC1CCN(C(=S)NCCc2ccccc2)CC1,-6%,-1%,24%,-7,1,-1
Cc1ccc(S(=O)(=O)N2CCCCC2)cc1,-9%,.,-1%,13,0,-4
Cc1ccc(CN2CCC(CNC(=O)Nc3c(C)cccc3C)C2)cc1 (stereo not given),.,.,0%,-12,-1,.
COc1cccc(NC(=O)c2ccc(CN3CCOCC3)cc2)c1,-1%,-11%,11µM*,16,0,0
O=C(C1CCC(C(=O)N2CCc3ccccc32)CC1)N1CCc2ccccc21 (stereo not given),-1%,-3%,2%,-5,1,0
CC(C)CC(C(=O)NCC1CCN(Cc2ccc(F)cc2)CC1)N1Cc2ccccc2C1=O (stereo not given),.,.,.,-10,1,.
SMILES,TSG101-PTAP inh,PKM2 activator,BRCA1 expr up,TRPML1 blocker,TRPML1 ag,IL-2 act
CC(C)c1ccc(Nc2nc(CC(=O)O)cs2)cc1,-2%,-9%,5µM*,-9,0,-1
CCN=c1scc(-c2ccco2)n1/N=C/c1ccc(OC)c(O)c1,-1%,9%,6.3µM*,5,0,3
COc1cc(CN(C(=O)COc2ccccc2Cl)c2ccccn2)cc(OC)c1OC,.,.,0%,38,0,.
CC(C)c1nc2sc3c(SCC(=O)NCc4ccco4)ncnc3c2c2c1CCC2,-3%,35µM*,-12%,-22,-1,0
O=C(NC1=NCCS1)c1ccc(Cl)cc1,-2%,-1%,7.9µM*,0,15,-3
O=C(CNC(=O)C1CCCCC1)OCC(=O)c1ccc(-c2ccccc2)cc1,.,.,8%,.,-1,.
COc1ccc(-n2ccc(=O)c3c2CCCC3=O)cc1,0%,28µM*,23%,-9,0,-1
O=C(C[n+]1cccc2cccc(O)c21)c1ccc(Cl)cc1,.,.,.,.,7,.
CCCc1cc(=O)[nH]c(SCC(=O)Nc2nc3ccc(OCC)cc3s2)n1,-6%,-12%,25%,9,3,0
COc1ccc(CNc2nc3nc(C)c(Cl)c(C)n3n2)cc1,-2%,7%,?,-3,2,0
COc1cc(CC(=O)OCC(=O)Nc2ccc(S(=O)(=O)N3CCCC3)cc2)cc(OC)c1OC,-2%,20µM*,-26%,0,-1,2
CCCC(=O)c1cc2ccccc2oc1=O,-4%,-3%,-2%,24,0,0
O=C(Nc1ccc(N2CCC(N3CCCCC3)CC2)c(C(=O)O)c1)c1ccccc1,.,.,.,2,-1,.
CCCCCCCCCCCCCCCC(C)C1=NCCN1 (stereo not given),.,.,.,.,-1,.
O=C(Cn1nnc(-c2ccccc2Cl)n1)N1CCN(S(=O)(=O)c2ccc(Cl)cc2)CC1,-7%,7.9µM*,-21%,0,3,-2
Cc1nnc(NC(=O)c2cc3ccccc3o2)s1,-5%,.,7.1µM*,-1,0,0
CCCCOc1ccc(CSc2ncn[nH]2)cc1,-10%,6%,7.1µM*,13,0,-3
O=C(CC(=O)c1ccccc1)Nc1cccnc1Cl,-1%,8%,7.1µM*,-10,0,1
CCOC(=O)c1cc(-c2ccccc2)n(CC(=O)Nc2ccc(OC)cc2OC)c1C,.,.,.,-5,0,.
O=C(Nc1ccc(Cl)cc1C(F)(F)F)c1cc(S(=O)(=O)N2CCOCC2)ccc1F,.,.,.,9,-1,.
O=C(O)c1ccc2oc(SCC(=O)N3CCCCC3)nc2c1,-3%,-10%,7.1µM*,23,0,2
CCOc1cc(/C=C(\C#N)C(N)=O)ccc1OS(=O)(=O)c1ccccc1,-2%,14µM*,-9%,-5,0,0
O=C(COc1ccc(S(=O)(=O)N2CCc3ccccc32)cc1Cl)NCc1ccccn1,2%,16µM*,-10%,-7,1,-2
CC(Nc1ccc(Br)cc1)C(=O)N/N=C/c1ccccc1OCc1ccccc1 (stereo not given),-1%,-2%,-1%,12,1,-1
Cc1cc(C)c2c(CCl)cc(=O)oc2c1,0%,-3%,-55%,-2,4,1
Clc1ccc(-c2nnc(-c3ccco3)o2)cc1,-8%,-7%,5.6µM*,-9,0,-3
C/C=C/c1ccc(OCC(=O)OCc2csc(Nc3ccc(C)cc3)n2)c(OC)c1,11%,1%,11µM*,-3,0,-1
NC(=O)C1CC(=O)N(c2ccc(OCc3ccc(Cl)c(Cl)c3)cc2)C1 (stereo not given),.,.,10µM*,-10,0,0
